BJeLR lethal: kills HRASV12-expressing BJeLR cells. BJeLR (HRASV12) viability, CellTiter-Glo ATP luminescence, 48 h. AID 1554. inhibition, % (test concentration not listed). 0.17% of 300,000 active; in the data active means inhibition above about 50%
MazEF act: activators of E. coli MazEF toxin-antitoxin RNase. 0.32% of 350,000 active. P0AE70. activation, % at 20 µM. FAM/BHQ RNA-DNA oligo cleavage fluorescence, 5 h. AID 504720; in the data active means activation above about 50%
Target sequence (P0AE70 whole entry, looked up): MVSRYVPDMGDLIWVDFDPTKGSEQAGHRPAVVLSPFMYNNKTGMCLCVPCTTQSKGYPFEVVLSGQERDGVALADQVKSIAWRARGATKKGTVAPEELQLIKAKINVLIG
PfHsp40 yeast: rescue of PfHsp40-mediated yeast toxicity; growth rescue, % at 12.5 µM; AID 504582; 0.68% of 340,000 active; S. cerevisiae expressing PfHsp40, growth rescue, ATP luminescence; in the data active means growth rescue above about 28%, passing the limit was not always enough;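 further: yeast W303a lacking pdr1 and pdr3 grown in galactose medium; growth measured after three days at 30 °C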
Mtb BioA inh: inhibitors of Mycobacterium tuberculosis BioA enzyme; purified M. tuberculosis BioA enzyme, plate reader; inhibition, % at 9.99 µM; 0.096% of 360,000 active; in the data active means inhibition above about 40%
Yp Topo-I inh: blocks Yersinia pestis topoisomerase I activity. Y. pestis Topo-I cleavage product accumulation, plate reader. activity, % at 10 µM. 0.064% of 360,000 active. AID 504884; in the data active means activity above about 50%, passing the limit was not always enough
3CLpro inhibitor: SARS-CoV 3CLpro protease inhibition; 0.14% of 290,000 active; AID 1706; inhibition, % at 6 µM; recombinant SARS-CoV 3CLpro, quenched FRET peptide cleavage; P0C6X7; in the data active means inhibition above about 12%
* marks the source's active call; other numbers are inactive results; i = inactive; · = no result given. Only some compounds are listed: those with a hit (about 1.1% of all), similar ones and a draw of the others.

SMILES	BJeLR lethal	MazEF act	PfHsp40 yeast	Mtb BioA inh	Yp Topo-I inh	3CLpro inhibitor
N#C/C(=C(/O)c1ccc([N+](=O)[O-])o1)c1nc2ccccc2[nH]1	-13	141*	0	·	1	3
COc1ccccc1/C=C1\SC(=S)N(NS(=O)(=O)c2ccc(C)cc2)C1=O	-9	1	32*	5	3	4
O=C(C[C@@H]1CC[C@@H](NC(=O)C2CCOCC2)[C@@H](CO)O1)NCc1ccccc1Cl	·	·	·	-5	·	·
NC(=Nc1nc(-c2ccccn2)cc2ccccc12)c1ccccn1	·	17	163*	·	-7	·
FC(F)(F)c1nnc2c(Sc3ccccc3)nc3ccc(Cl)cc3n12	62*	5	0	-3	4	4
O=C(N/N=C/c1c(O)ccc2ccccc12)c1cccc(C(F)(F)F)c1	40	75*	5	·	-15	3
O=C(c1ccccc1)c1cc([N+](=O)[O-])ccc1N1CCOCC1	50	-1	-1	-1	14	-1
CCOC(=O)C1CCCN(c2nc3ccccc3nc2C(C#N)C(=O)NCc2ccccc2)C1 (stereo not drawn)	4	-23	0	-5	-4	-6
COc1ccc(CNC(=O)c2c(C)oc3c2C(=O)c2ccccc2C3=O)cc1	11	4	-2	-1	-2	0
Cc1ccccc1OCC(O)CNC1CCC(NCC(O)COc2ccccc2C)CC1 (stereo not drawn)	89*	22	0	-1	-6	1
O=C(COc1ccc([N+](=O)[O-])cc1)Nc1ccc(C(=O)NCc2cccnc2)cc1	63*	1	1	-3	-10	2
COc1cc(S(=O)(=O)NC2CCCCC2)ccc1Cl	-6	1	91*	0	-4	-9
CC1(NC(=O)N2CCCCC2)CCS(=O)(=O)C1 (stereo not drawn)	3	4	0	-3	2	-8
O=C(N/N=C/c1ccccn1)c1sc2ccccc2c1Cl	3	-7	199*	-3	17	8
N#Cc1c(C(F)(F)F)cc(-c2cccs2)nc1SCc1cccnc1	4	6	-1	0	8	0
C[C@H](CO)N1C[C@H](C)[C@H](CN(C)S(=O)(=O)c2ccc(Cl)cc2)OCCCC[C@H](C)Oc2ccc(NC(=O)CCCN(C)C)cc2C1=O	·	·	·	1	·	·
c1ccc(Nc2cccc(Nc3ccccc3)n2)cc1	-4	2	54*	-1	-31	4
O=[N+]([O-])c1ccc(N=Nc2c(Cl)cc(O)cc2Cl)cc1	102*	3	175*	0	-14	2
Cc1ccc(S(=O)(=O)c2nnn3c2nc(Nc2cccc(C)c2)c2ccccc23)cc1	-15	15	0	-1	-1	3
C[n+]1c(-c2ccc(C=NNC(=O)c3ccc(C(=O)NN=Cc4ccc(-c5cn6ccccc6[n+]5C)cc4)cc3)cc2)cn2ccccc21	·	·	92*	·	-22	·
Cc1ccc(NC(=O)c2ccc([N+](=O)[O-])o2)c(C)c1	2	2	-1	-2	2	3
C[C@@H]1CN([C@@H](C)CO)C(=O)Cc2cc(NC(=O)Cn3cnnn3)ccc2O[C@@H]1CN(C)Cc1ccc(Cl)c(Cl)c1	·	·	·	3	·	·
CN(C)CCOc1ccc(-c2c(-c3ccccc3)sc3ccccc23)cc1	·	6	33*	-3	-12	·
C[C@H](CO)N1C[C@H](C)[C@H](CN(C)Cc2ccc(F)cc2)Oc2ncc(C3=CCCC3)cc2C1=O	·	·	·	1	·	·
N#C/C(=C\c1ccc([N+](=O)[O-])cc1)c1nc(C2CC2)cs1	6	338*	2	·	-3	2
SMILES	BJeLR lethal	MazEF act	PfHsp40 yeast	Mtb BioA inh	Yp Topo-I inh	3CLpro inhibitor
Cc1cc(NC(=O)/C(C#N)=C\c2ccc(-c3ccc(SC(F)F)cc3)o2)n(-c2ccccc2)n1	·	432*	1	·	0	·
CC(C)(C)N=Cc1c(O)ccc2oc3c(c12)CCCC3	0	-505	1	-2	9	3
CC(CCC(C)C(C)(C)C)[C@@H]1CC[C@H]2C3C[C@H](OS(O)(=S)=S)[C@H]4C[C@H](OS(O)(=S)=S)[C@@H](OS(O)(=S)=S)C[C@]4(C)[C@H]3CC[C@]12C (stereo partly drawn) (tested in a mixture with another compound)	·	-35	104*	23	5	·
O=C(CN1C(=O)C(=O)c2ccccc21)NCCc1ccccc1	5	6	0	·	2	2
CC(C)CC#Cc1cnc2c(c1)C(=O)N([C@H](C)CO)C[C@@H](C)[C@@H](CN(C)C(=O)Cc1cccnc1)O2	·	·	·	0	·	·
Clc1ccc(C(Cn2ccnc2)OCc2csc3c(Cl)cccc23)c(Cl)c1 (stereo not drawn)	·	-6	80*	-1	45	·
C[C@@H]1CN([C@H](C)CO)C(=O)c2cc(-c3cccnc3)cnc2O[C@H]1CN(C)C(=O)Cc1cccnc1	·	·	·	1	·	·
CNC[C@H]1OCCCC[C@H](C)Oc2ccc(NS(=O)(=O)c3c(C)noc3C)cc2C(=O)N([C@H](C)CO)C[C@@H]1C	·	·	·	-2	·	·
C[C@@H]1CCCCO[C@@H](CN(C)CC2CC2)[C@@H](C)CN([C@H](C)CO)C(=O)c2cc(NS(=O)(=O)c3ccccc3)ccc2O1	·	·	·	-2	·	·
CCCCCOc1ccc(CSc2n[nH]c(C)n2)cc1	1	-4	271*	·	5	3
COc1ccccc1Oc1c(C)oc2cc(OC(=O)N(C)C)ccc2c1=O	-8	-1	93*	1	5	-1
Cc1occc1C(=O)n1cnc2ccccc21	-21	·	·	·	·	-7
CC(=O)N(c1ccccc1C)C1CCCC1	-1	0	1	-1	1	-2
CC1(C(=O)OCC(=O)Nc2ccc(C(N)=O)cc2)CC1(Cl)Cl (stereo not drawn)	-19	0	-1	·	1	3
C[C@H]1CCCCO[C@H](CN(C)Cc2ccc3c(c2)OCO3)[C@@H](C)CN([C@@H](C)CO)C(=O)c2cc(NS(=O)(=O)c3cccs3)ccc2O1	·	·	·	0	·	·
COc1ccc(-c2cnc3c(c2)C(=O)N([C@@H](C)CO)C[C@H](C)[C@H](CN(C)C(=O)Cc2ccncc2)O3)cc1	·	·	·	-2	·	·
Cc1cc(N2CCN(C)CC2)ccc1NC(=O)c1cccc(S(=O)(=O)N2CCc3ccccc3C2)c1	1	50*	0	-1	-26	1
O=C(CC1CC2CCC1C2)Nc1nc(-c2ccccn2)cs1 (stereo not drawn)	3	8	438*	·	2	-2
CCOC(=O)C1=C(C)N(CC(C)C)C(=O)/C1=C\c1cccs1	-7	59*	-1	-2	10	-3
C[C@H]1CCCCO[C@H](CN(C)C(=O)Nc2ccc(F)cc2)[C@@H](C)CN([C@@H](C)CO)C(=O)c2cc(NC(=O)Nc3cccc4ccccc34)ccc2O1	·	·	·	-2	·	·
COc1ccc(C(=O)NN(C)c2nc(C(F)(F)F)nc3ccccc23)cc1	60*	6	1	·	-4	2
